The record followed here is PubChem BioAssay.

Activity calls are given as the source filed them.

Experiment [1] has as its system Plasmodium falciparum Sir2 (PF13_0152, Sir2A). The experiment can be described thus: Plasmodium falciparum Sir2A binding compounds – biochemical, small-molecule microarray, 635 nm fluorescence, primary screen (AID 1098).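 Note: score merges spot fluorescence intensity with its signal-to-noise ratio.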 To be noted: fluorescence 635 nm, higher = more signal.
Experiment [2] can be described thus: probe aDKK1 binding to arrayed compounds – biochemical, biotinylated probe, 635/667 nm fluorescence, primary screen (AID 1099).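 Note: score merges 667nm spot fluorescence with signal to noise across triplicate slides.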 To be noted: small-molecule microarray, higher = more signal.
Experiment [3] can be described thus: probe aCHRDL2 binding to arrayed compounds – biochemical, biotinylated probe, 635/667 nm fluorescence, primary screen (AID 1100). To be noted: small-molecule microarray, higher = more signal.
Experiment [4] can be described thus: change in splice reporter luminescence, either direction, cell-based, HEK293, spliceosome inhibition project, primary screen (AID 1101).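 Note: HEK293 cells carrying a splicing-competent luciferase reporter gene; test concentration not given here.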 To be noted: HEK293 splicing luciferase reporter, 24 h, higher = more signal, called active from +8 up or from −8 down. (In general: Reporter assays use an easily measured gene product as a stand-in for the process of interest.)

Experiment [5] has as its target Fibroblast growth factor 10 (Homo sapiens) (UniProt O15520). The experiment can be described thus: compounds binding fibroblast growth factor 10 – biochemical, small-molecule microarray, 635 nm fluorescence, primary screen (AID 1102). Particulars: FGF10 binding, fluorescence 635 nm, higher = more signal.
The subject of experiment [6] is glycogen synthase kinase-3 (GSK3A per assay name; protocol says GSK3B). In words: compounds binding glycogen synthase kinase-3 – biochemical, small-molecule microarray, 635 nm fluorescence, GSK3A, primary screen (AID 1103). Note: the record names both GSK3A and GSK3B. Particulars: fluorescence 635 nm, higher = more signal.
Experiment [7] has as its target Epidermal growth factor receptor (Homo sapiens) (UniProt P00533). The experiment can be described thus: compounds binding epidermal growth factor receptor – biochemical, small-molecule microarray, 635 nm fluorescence, primary screen (AID 1104).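 Note: score merges 667 nm emission intensity with spot signal to noise over triplicate slides.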 To be noted: EGFR binding, higher = more signal.
Experiment [8] addresses Follistatin-related protein 3 (Homo sapiens) (UniProt O95633). The experiment can be described thus: compounds binding follistatin-related protein 3 – biochemical, small-molecule microarray, 635 nm fluorescence, primary screen (AID 1105).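 Note: score merges emission near 667 nm and signal to noise per printed spot across three slides.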 Particulars: FSTL3 binding, higher = more signal.
In experiment [9] the target is Dickkopf-related protein 1 (Homo sapiens) (UniProt O94907). In words: small molecules binding DKK1 protein – biochemical, small-molecule microarray, 635 nm fluorescence scan, primary screen (AID 1106).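 Note: score merges emission near 667 nm with signal to noise over three replicate slides.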 To be noted: higher = more signal.
Sequence of Dickkopf-related protein 1 (Homo sapiens) (O94907 whole entry, looked up): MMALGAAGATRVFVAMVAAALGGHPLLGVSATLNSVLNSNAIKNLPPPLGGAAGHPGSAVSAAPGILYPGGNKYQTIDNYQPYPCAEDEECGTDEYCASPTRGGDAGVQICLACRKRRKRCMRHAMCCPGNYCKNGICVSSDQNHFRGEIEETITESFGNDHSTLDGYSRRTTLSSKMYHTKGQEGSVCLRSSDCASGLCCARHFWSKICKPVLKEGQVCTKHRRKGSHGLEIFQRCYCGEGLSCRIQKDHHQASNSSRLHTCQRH
The subject of experiment [10] is Inhibin beta A chain (activin A). The experiment can be described thus: small molecules binding activin A – biochemical, small-molecule microarray, 635 nm fluorescence scan, primary screen (AID 1107).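 Note: mouse activin A protein probed at 4.33 µg/mL on printed slides; score merges bound-protein fluorescence near 667 nm with spot signal-to-noise.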 Particulars: INHBA, higher = more signal.
In experiment [11] the test system is Human papillomavirus type 1a protein E7 (residues 44-93). In words: small molecules binding HPV E7 44-93 – biochemical, small-molecule microarray, residues 44-93, 635 nm fluorescence, primary screen (AID 1108).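 Note: E7 fragment applied at 1 µg/mL in TBST for 1 h at 4 C; score combines spot fluorescence with its signal to noise ratio.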 Particulars: fluorescence 635 nm, higher = more signal.
Experiment [12] can be described thus: hepatitis C replication reporter changes, two-sided – Huh7 cells, luciferase reporter, HCV replication inhibitor project, primary screen (AID 1109).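 Note: huh7 hepatoma cells harbouring a luciferase neomycin HCV replicon reporter; luciferase luminescence as measure of HCV replicon replication; test concentration not given here.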 Particulars: Huh7 HCV replicon luciferase reporter, 48 h; higher = more signal.
The target in experiment [13] is Left-right determination factor 2 (Homo sapiens) (UniProt O00292). The experiment can be described thus: small molecules binding LEFTY2 protein – biochemical, small-molecule microarray, 635 nm fluorescence scan, primary screen (AID 1110). To be noted: higher = more signal.
Sequence of Left-right determination factor 2 (Homo sapiens) (O00292 whole entry, looked up): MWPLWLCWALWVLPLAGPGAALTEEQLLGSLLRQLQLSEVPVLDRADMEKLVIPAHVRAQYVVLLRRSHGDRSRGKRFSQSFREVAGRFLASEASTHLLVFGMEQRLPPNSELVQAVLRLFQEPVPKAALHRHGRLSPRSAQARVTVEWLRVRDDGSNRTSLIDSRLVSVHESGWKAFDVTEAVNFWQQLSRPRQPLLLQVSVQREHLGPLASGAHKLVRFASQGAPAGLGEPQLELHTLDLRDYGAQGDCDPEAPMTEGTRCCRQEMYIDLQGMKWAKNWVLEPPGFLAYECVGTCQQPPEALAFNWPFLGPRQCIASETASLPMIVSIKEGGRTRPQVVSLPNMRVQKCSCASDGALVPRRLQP
The target in experiment [14] is Calmodulin-1 (Homo sapiens) (UniProt P0DP23). The experiment can be described thus: small molecules binding calmodulin-1 with EGTA – biochemical, small-molecule microarray, Cy5-labelled CALM1, profiling panel (AID 1111).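 Note: labelled calmodulin applied in Tris saline Tween buffer holding calcium plus EGTA and DTT.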 To be noted: Cy5-CALM1 binding fluorescence, higher = more signal.
Experiment [15] has the same target. In words: small molecules binding Ca-loaded calmodulin-1 – biochemical, small-molecule microarray, Cy5-labelled CALM1, plus calcium, artefact control for SMM control-protein annotation, profiling panel (AID 1112).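 Note: score merges spot fluorescence with signal to noise from triplicate slides.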 Particulars: Cy5-CALM1 binding fluorescence, higher = more signal.
Experiment [16] can be described thus: probe aWnt5a binding to arrayed compounds – biochemical, biotinylated probe, 635/667 nm fluorescence, primary screen (AID 1113).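 Note: score merges 667 nm fluorescence intensity with signal-to-noise per printed feature.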 To be noted: small-molecule microarray, higher = more signal.
The nature of experiment [17]: probe aShh binding to arrayed compounds – biochemical, biotinylated probe, 635/667 nm fluorescence, primary screen (AID 1114).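 Note: probe is biotin-labelled aShh protein from a stem cell growth factor screen; measures binding of labelled protein to compounds printed on the slide; score merges feature fluorescence at 667 nm with signal-to-noise.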 To be noted: small-molecule microarray, higher = more signal.
Experiment [18] can be described thus: probe aNog binding to arrayed compounds – biochemical, biotinylated probe, 635/667 nm fluorescence, primary screen (AID 1115).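 Note: probe is biotinylated aNog protein used at 0.15 µg/mL for 1 h at 4 C; z-score combines 667 nm fluorescence of each spot with its signal to noise.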 To be noted: small-molecule microarray, higher = more signal.
Experiment [19] deals with Torsin-1A-interacting protein 1 (Homo sapiens) (UniProt Q5JTV8). The experiment can be described thus: compound microarray binding of lysate hLAP1 – cell lysate, small-molecule microarray, COS7 lysate, 635/667 nm fluorescence, primary screen (AID 1116). Particulars: 635 nm fluorescence, higher = more signal.
Sequence of Torsin-1A-interacting protein 1 (Homo sapiens) (Q5JTV8 whole entry, looked up): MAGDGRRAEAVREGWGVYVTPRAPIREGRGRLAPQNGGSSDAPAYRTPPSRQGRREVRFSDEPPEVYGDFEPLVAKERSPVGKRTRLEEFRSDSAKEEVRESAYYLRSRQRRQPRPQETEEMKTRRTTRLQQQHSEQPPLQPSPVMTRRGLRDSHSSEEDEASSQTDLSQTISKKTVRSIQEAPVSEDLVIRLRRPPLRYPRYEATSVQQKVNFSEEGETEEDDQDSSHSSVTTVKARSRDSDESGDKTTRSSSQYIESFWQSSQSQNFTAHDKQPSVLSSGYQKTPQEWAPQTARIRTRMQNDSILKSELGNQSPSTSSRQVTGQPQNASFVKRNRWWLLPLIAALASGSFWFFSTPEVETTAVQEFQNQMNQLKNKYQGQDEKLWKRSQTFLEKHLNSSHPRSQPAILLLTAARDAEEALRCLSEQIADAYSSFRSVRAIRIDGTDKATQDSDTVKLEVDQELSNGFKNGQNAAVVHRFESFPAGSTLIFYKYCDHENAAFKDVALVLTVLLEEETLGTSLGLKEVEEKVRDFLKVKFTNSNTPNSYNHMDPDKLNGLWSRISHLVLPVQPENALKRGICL
Experiment [20] deals with Alpha-bungarotoxin (Bungarus multicinctus) (UniProt P60615). The experiment can be described thus: compounds binding labelled alpha-BTX control protein – biochemical, small-molecule microarray, Alexa647 label, 635/667 nm fluorescence, artefact control for SMM control protein annotation, profiling panel (AID 1117). To be noted: alpha-BTX-A647 binding fluorescence, higher = more signal.
Sequence of Alpha-bungarotoxin (Bungarus multicinctus) (P60615 whole entry, looked up): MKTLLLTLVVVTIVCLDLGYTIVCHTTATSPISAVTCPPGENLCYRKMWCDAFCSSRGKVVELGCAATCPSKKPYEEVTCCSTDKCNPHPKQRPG

Sequence of Fibroblast growth factor 10 (Homo sapiens) (O15520 whole entry, looked up): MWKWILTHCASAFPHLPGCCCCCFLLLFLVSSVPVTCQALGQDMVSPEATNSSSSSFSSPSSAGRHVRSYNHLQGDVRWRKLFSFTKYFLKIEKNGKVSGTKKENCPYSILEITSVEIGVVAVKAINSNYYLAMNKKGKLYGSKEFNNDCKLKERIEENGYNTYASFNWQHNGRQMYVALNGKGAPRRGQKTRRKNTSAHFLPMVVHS
Sequence of Epidermal growth factor receptor (Homo sapiens) (P00533 whole entry, looked up): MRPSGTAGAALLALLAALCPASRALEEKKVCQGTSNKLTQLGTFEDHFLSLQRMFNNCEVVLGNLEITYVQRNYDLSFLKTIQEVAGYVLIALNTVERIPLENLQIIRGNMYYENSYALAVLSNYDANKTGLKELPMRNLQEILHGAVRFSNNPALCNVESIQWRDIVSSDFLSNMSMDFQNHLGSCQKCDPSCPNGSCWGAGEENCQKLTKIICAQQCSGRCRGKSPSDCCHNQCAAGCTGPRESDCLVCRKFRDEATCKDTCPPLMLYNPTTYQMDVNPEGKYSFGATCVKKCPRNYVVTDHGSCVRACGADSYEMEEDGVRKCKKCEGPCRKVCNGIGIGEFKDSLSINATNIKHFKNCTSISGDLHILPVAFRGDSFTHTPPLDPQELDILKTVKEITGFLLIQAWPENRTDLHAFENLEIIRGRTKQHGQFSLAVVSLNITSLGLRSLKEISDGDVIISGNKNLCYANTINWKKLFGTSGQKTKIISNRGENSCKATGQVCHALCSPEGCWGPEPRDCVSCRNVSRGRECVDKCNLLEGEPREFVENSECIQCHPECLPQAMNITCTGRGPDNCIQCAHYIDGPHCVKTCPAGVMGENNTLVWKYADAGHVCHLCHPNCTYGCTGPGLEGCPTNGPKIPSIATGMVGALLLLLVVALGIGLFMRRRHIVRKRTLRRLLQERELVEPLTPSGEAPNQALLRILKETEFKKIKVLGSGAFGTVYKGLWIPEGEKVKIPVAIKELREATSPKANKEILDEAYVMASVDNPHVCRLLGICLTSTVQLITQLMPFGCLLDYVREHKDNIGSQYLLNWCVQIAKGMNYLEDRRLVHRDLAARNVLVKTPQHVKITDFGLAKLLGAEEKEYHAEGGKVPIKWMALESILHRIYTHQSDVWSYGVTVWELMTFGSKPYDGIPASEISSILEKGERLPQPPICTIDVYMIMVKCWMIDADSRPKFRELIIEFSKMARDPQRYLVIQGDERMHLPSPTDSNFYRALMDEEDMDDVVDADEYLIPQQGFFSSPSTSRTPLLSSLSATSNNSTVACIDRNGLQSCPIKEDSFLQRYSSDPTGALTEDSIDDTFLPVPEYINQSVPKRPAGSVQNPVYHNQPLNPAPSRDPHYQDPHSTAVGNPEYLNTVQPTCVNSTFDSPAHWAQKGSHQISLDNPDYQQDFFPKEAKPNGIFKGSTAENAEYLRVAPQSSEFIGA
Sequence of Follistatin-related protein 3 (Homo sapiens) (O95633 whole entry, looked up): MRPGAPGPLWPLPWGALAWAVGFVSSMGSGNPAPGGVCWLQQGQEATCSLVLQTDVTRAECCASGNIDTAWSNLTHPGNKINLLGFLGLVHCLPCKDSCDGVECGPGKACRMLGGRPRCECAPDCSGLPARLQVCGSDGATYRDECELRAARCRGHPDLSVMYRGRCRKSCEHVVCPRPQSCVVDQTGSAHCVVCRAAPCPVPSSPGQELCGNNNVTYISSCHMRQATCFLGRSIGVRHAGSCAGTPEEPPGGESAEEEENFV

For the compound `C=C1C2CC3C(=C4C(CO[C@@H]4[C@H]4CCCN4S(=O)(=O)c4ccccc4[N+](=O)[O-])C4C(=O)N(C)C(=O)C34)CC2C(=O)N1C` (stereo not given in full), the composite z-score in [1] was 0.201; in experiment [2], -0.2; in experiment [3], -0.427; in experiment [5], 0.475; in experiment [6] it was 0.0168; in [7] it was -0.0553. The composite z-score in experiment [8] is 0.157; in experiment [9] it was 0.298; in experiment [10], 0.689; in experiment [11], -1.04; in experiment [13] it was 0.0437; in [14], -0.0741. Further, the composite z-score is -0.0942 in experiment [15]; -0.152 in experiment [16]; -0.0769 in experiment [17]; 0.0473 in experiment [18]; 0.231 in experiment [19]; 0.26 in experiment [20]. The z-score in experiment [4] was 0.194 (inactive); in experiment [12], -0.979.
Regarding `O=C1OCCC=C[C@H]2OC34C=CCN(c5ccc(Cl)cc5)C(=O)[C@H]3N(CCCCCO)C(=O)[C@@H]4C12` (stereo not given in full), the composite z-score in experiment [1] was 1.87; in [2], -0.0263; in [3], 0.255; in [5] it was -0.315; in [6], 0.0788; in experiment [7] it was -0.935. Moreover, the composite z-score is -0.713 in experiment [8]; -0.172 in [9]; 0.883 in experiment [10]; -0.357 in experiment [11]; -0.639 in experiment [13]; -0.262 in experiment [14]. Moreover, the composite z-score is -0.137 in experiment [15]; -0.0512 in [16]; -0.0769 in experiment [17]; 0.496 in experiment [18]; 0.681 in experiment [19]; -0.702 in [20]. Moreover, the z-score in [4] was -0.443 (inactive); in experiment [12], 0.312.
`COc1cc2c(cc1OC)CN(C(=O)[C@H]1[C@@H]3C(=O)O[C@@H](c4ccccc4)[C@@H](c4ccccc4)N3[C@@H](c3ccc(OCCO)cc3)[C@]13C(=O)Nc1ccc(C#CC4(O)CCCCCC4)cc13)CC2`: the composite z-score is 1.09 in experiment [1]; 1.59 in experiment [2]; 0.623 in [3]; 1.12 in experiment [5]; 1.31 in experiment [6]; 1.02 in experiment [7]. The composite z-score in experiment [8] was 1.33; in [9], 1.31; in experiment [10], 1.07; in [11], 1.43; in experiment [13] it was 1.15; in experiment [14] it was 0.91. Further, the composite z-score was 0.765 in experiment [15]; -0.236 in [16]; -0.882 in experiment [17]; 1.72 in [18]; 0.964 in [19]; 0.691 in experiment [20]. For the same compound, the z-score in [4] is 0.415 (inactive); in experiment [12], -1.33.
Consider `CCCCC(=C=CC[C@@H](O)c1ccc(OCCO)cc1)C[C@@H](O)COCc1ccccc1`, for which the composite z-score in [1] is 1.27; in experiment [2], -0.338; in [3], -0.212; in experiment [5], 1.01; in experiment [6], -0.0016; in [7], -0.3. The composite z-score in experiment [8] is 0.245; in [9], 0.111; in experiment [10], 0.856; in experiment [11], -0.548; in experiment [13] it was 0.141; in experiment [14], -0.686. For the same compound, the composite z-score in [15] was -0.244; in [16] it was 0.0044; in experiment [17] it was 0.0796; in experiment [18] it was -0.213; in experiment [19] it was 1.89; in experiment [20] it was -0.324. The z-score in experiment [4] was -0.784 (inactive); in experiment [12], -1.45.
In the case of `COc1ccc(NC(=O)O[C@H]2[C@H](OC(=O)Nc3ccc4c(c3)OCO4)[C@@H](OC(=O)Nc3ccc4c(c3)OCO4)[C@@H](OC)O[C@@H]2CO)cc1`, the composite z-score in experiment [1] is 1.61; in [2] it was 0.0898; in [3], 0.0398; in [5], 1.11; in experiment [6], 1.29; in experiment [7], 0.0699. For the same compound, the composite z-score in experiment [8] came to 0.516; in [9], 0.0542; in experiment [10], 0.774; in experiment [11], 1.38; in [13], 0.0093; in experiment [14] it was 1.88. In addition, the composite z-score in [15] was -0.56; in experiment [16], -0.0478; in experiment [17], 0.365; in experiment [18], 0.966; in [19], 1.29; in [20] it was 0.663. The z-score in experiment [4] is 1.27 (inactive); in experiment [12] it was -0.802.
As for `CON(C)C(=O)C=C1C[C@@H](c2cccc(Cl)c2)O[C@@H](c2cccc(Cl)c2)O1`, the composite z-score in experiment [1] was 1; in [2], 0.0204; in experiment [3], -0.126; in experiment [5], -0.148; in experiment [6], 0.846; in [7], -0.185. In addition, the composite z-score was 0.243 in [8]; 0.484 in experiment [9]; 0.9 in [10]; 0.151 in experiment [11]; 0.158 in experiment [13]; 0.389 in experiment [14]. The composite z-score in [15] was 0.3; in experiment [16], -0.0704; in experiment [17] it was 0.134; in [18] it was -0.389; in experiment [19], 0.525; in experiment [20], 0.764. Further, the z-score in experiment [4] was -1.16 (inactive); in experiment [12], -3.11.
As to `C=CCOC(=O)[C@@H]1[C@H]2C(=O)O[C@H](c3ccccc3)[C@H](c3ccccc3)N2[C@H](c2ccc(OCCOC(=O)[C@H]3C[C@H]4C(=O)N[C@@H](CC(C)C)C(=O)N4[C@H]3c3ccc(O)cc3)cc2)[C@@]12C(=O)Nc1ccc(I)cc12`, the composite z-score in experiment [1] is 1.25; in [2], 0.198; in experiment [3], -0.093; in [5] it was 1.4; in experiment [6], 1.32; in [7] it was 1.08. Besides, the composite z-score in [8] came to 1.51; in experiment [9], 0.931; in experiment [10], 0.463; in experiment [11], 0.719; in experiment [13], 0.808; in experiment [14] it was 0.0847. The composite z-score in experiment [15] was -0.481; in experiment [16], -0.0478; in experiment [17], 0.235; in [18], 0.135; in experiment [19], 0.859; in experiment [20], 2. The figures for the z-score in experiment [4] and in experiment [12] were 0.242 (inactive) and -0.866, respectively.
